Experimental findings from PubChem BioAssay are described below.

Unmarked numbers belong to inactive results. How the calls were made is not given here.

The subject of this experiment is Aerobactin synthetase IucA (Klebsiella pneumoniae hvKP1). The experiment is described as follows: Biochemical IucA enzyme inhibition primary screen of the Spectrum library (AID 1346200).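 Further: 100% = wells without compound and 0% = wells lacking enzyme.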 The note with it: malachite green pyrophosphate, A620, at 8 µM, active compounds read low.
With `O=C(O)CCCCCCCC(=O)O`, the activity remaining was 120%.
To `N=C(N)SCCN` belongs 98.6%; to `CC(=O)Nc1nnc(S(N)(=O)=O)s1`, 103%.
With `CC(C)(Oc1ccc(C2CC2(Cl)Cl)cc1)C(=O)O` (stereo not drawn) the figure was 116%; with `Nc1nc2c(ncn2COCCO)c(=O)[nH]1`, 118%.
With `COc1cc2nc(N3CCN(C(=O)c4ccco4)CC3)nc(N)c2cc1OC` the figure was 127%.
For the molecule `CCCCC[C@H](CC(=O)NO)C(=O)N[C@H](C(=O)N1CCC[C@H]1CO)C(C)C`, the activity remaining is 109%.
With `COc1ccc2[nH]cc(CCNC(C)=O)c2c1` the figure was 111%; with `OCCN(CCO)c1nc(N2CCCCC2)c2nc(N(CCO)CCO)nc(N3CCCCC3)c2n1`, 89.5%; with `O=C(/C=C/c1ccc(O)cc1)c1ccc(O)cc1O`, 98.7%.
To `C=C[C@H]1CN2CC[C@H]1C[C@@H]2[C@@H](O)c1ccnc2ccc(OC)cc12` belongs 98.9%.
With `O=C(CCc1ccc(O)cc1)c1c(O)cc(O)cc1O` the figure was 105%.
Turning to `O=C(C1CCCCC1)N1CC(=O)N2CCc3ccccc3C2C1` (stereo not drawn), the activity remaining is 123%.
With `Cc1ccc(Cl)c(Nc2ccccc2C(=O)O)c1Cl` the figure was 93.4%.
Regarding `Cc1cn[nH]c1`, the activity remaining is 102%.
With `CCn1cc(C(=O)O)c(=O)c2cc(F)c(N3CCNC(C)C3)c(F)c21` (stereo not drawn) the figure was 104%; with `O=C(O)C1=CC(=C(c2ccc(O)c(C(=O)O)c2)c2ccc(O)c(C(=O)O)c2)C=CC1=O`, 101%; with `c1ccc2c(c1)CCCC2C1=NCCN1` (stereo not drawn), 110%.
